Screening data: PubChem, The Scripps Research Institute Molecular Screening Center
In the library only some 2.4% were active in any assay of this set; here they are far more common.
CHRM1 PAM: human CHRM1 positive allosteric modulation; activation, % at 3 µM; hit rate 0.088% among 360,000; CHO-K1 hM1, Fluo-8 calcium fluorescence, ACh EC20; 0% = ACh EC20, 100% = maximal ACh; P11229; in the data active = activation above about 19%, passing the limit was not always enough
Target sequence (P11229 whole entry, looked up): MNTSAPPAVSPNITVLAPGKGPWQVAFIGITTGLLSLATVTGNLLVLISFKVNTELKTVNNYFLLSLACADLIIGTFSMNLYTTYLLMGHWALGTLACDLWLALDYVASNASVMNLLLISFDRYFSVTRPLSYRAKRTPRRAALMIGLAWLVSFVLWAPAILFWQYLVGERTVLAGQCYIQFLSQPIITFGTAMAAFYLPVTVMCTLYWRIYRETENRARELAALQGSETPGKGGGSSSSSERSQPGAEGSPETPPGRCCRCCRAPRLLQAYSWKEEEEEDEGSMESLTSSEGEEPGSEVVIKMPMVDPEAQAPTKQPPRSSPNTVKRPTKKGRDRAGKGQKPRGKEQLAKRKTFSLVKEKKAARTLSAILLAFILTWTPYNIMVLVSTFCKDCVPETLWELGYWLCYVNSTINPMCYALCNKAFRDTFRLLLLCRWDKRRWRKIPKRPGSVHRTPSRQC
CHRM1 antagonist: antagonists of human M1 muscarinic receptor | AID 588852 | CHO-K1 hM1, Fluo-8 calcium fluorescence, ACh EC80 antagonist | hit rate 1.3% among 360,000 | inhibition, % at 3 µM;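 active = percent inhibition above its own plate's cutoff, namely the mean of that plate's compound wells plus 3 SD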;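 note: peak over basal fluorescence ratio during 140 s after agonist addition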
CHO-K1 Ca ag: nonselective activator or artifact in parental CHO-K1 cells | activation, % at 3 µM | Fluo-8 calcium fluorescence; scaled to maximal ATP response, vehicle zero | AID 602248 | hit rate 0.48% among 360,000; in the data active = activation above about 15%;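 note: untransfected CHO-K1 host cells lacking M1 receptor as counterscreen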
CHRM1 agonist: activates human CHRM1 receptor | P11229 | CHO-K1 hM1, Fluo-8 calcium fluorescence, agonist mode; 0% DMSO, 100% acetylcholine EC100 | activation, % at 3 µM | hit rate 0.33% among 360,000;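 active = activation above the run's mean compound activation plus 3 SD, cut at about 16% in these data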;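 note: peak over basal fluorescence ratio within a 140 s kinetic read after compound addition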
CHO-K1 Ca PAM: M1 PAM counterscreen hit in parental CHO-K1 cells; ATP EC20, Fluo-8 calcium fluorescence; 0% at ATP EC20, 100% at ATP max; hit rate 0.02% among 360,000; activation, % at 3 µM; AID 602247;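 active = activation above the run cutoff, the mean activation of all test compounds plus 3 SD, cut at about 40% in these data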;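 note: peak over basal fluorescence ratio in a 140 s read after ATP addition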
CHO-K1 Ca antag: counter-screen for M1 antagonists: effect in parental CHO-K1 cells. ATP-induced calcium, Fluo-8 fluorescence. inhibition, % at 3 µM. hit rate 0.6% among 360,000;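 active = inhibition above a per-plate cutoff, the plate's mean sample inhibition plus 3 SD, cut at about 24% in these data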
Of the large screens only hits and unclear results are named; the others gave an inactive call.

CN(C(=O)COc1ccccc1C(=O)NCCOc1ccccc1)c1ccccc1	CHRM1 antagonist 50, CHO-K1 Ca antag 25
C=C(C)COc1ccc(-c2ncnc(C(F)(F)F)c2-c2ccccc2)c(O)c1	CHRM1 antagonist 37
CCOC(=O)C1=NNC(C(=O)c2ccccc2)C1c1ccc(OC)cc1 (configuration not stated)	none
O=C(N/N=C/c1ccncc1)c1cccc(S(=O)(=O)N2CCCC2)c1	none
COc1ccc(-c2nnc(NC(=O)C(C)C)s2)c(OC)c1	CHRM1 antagonist 39
O=C(N/N=C1\CCCCc2ccccc21)c1ccccn1	CHO-K1 Ca antag 29.4
CC(Sc1nc(N)cc(=O)[nH]1)C(=O)Nc1sc2c(c1C#N)CCCC2 (configuration not stated)	CHO-K1 Ca antag 30
COc1cccc(CNS(=O)(=O)c2c(C(=O)N3CCCC3)c(C)n(C)c2C)c1	none
CC(C)(C)OC(=O)N1CCC(NC(=O)c2nc[nH]c2C(=O)NCc2ccccc2)CC1	none
O=C(NCCCCCCNC(=O)c1ccccc1O)c1ccccc1O	CHRM1 antagonist 32, CHO-K1 Ca ag 19
Cc1c(CN(C)Cc2cn(C)nc2-c2ccccc2F)[nH]c2ccccc12	none
CN(C(=O)COc1ccc2c(-c3ccccc3)cc(=O)oc2c1)C1CCS(=O)(=O)C1 (configuration not stated)	none
O=C(Nc1ccn(Cc2ccccc2F)n1)c1ccc(COc2ccc(Br)cc2)cc1	CHRM1 antagonist 33
CC(C)c1ccc(NCCC(=O)c2ccc(Br)cc2)cc1	none
CCOc1ccc(C(=O)Nc2ccc(-c3nc4ccccc4[nH]3)cc2)cc1[N+](=O)[O-]	none
Cc1ccc(Cl)cc1N1CCN(c2cccc[n+]2C)CC1	CHRM1 antagonist 47.9
NC(=O)c1ccsc1NC(=O)COC(=O)Cc1ccc(F)cc1	CHO-K1 Ca ag 17
CC(C)Cn1c(SCC(=O)Nc2ccc3[nH]c(=O)[nH]c3c2)nc2ccccc2c1=O	none
CNC(=S)N1CCN(c2ccc(Cl)c(Cl)c2)CC1	CHO-K1 Ca ag 16.9
CCN(CC)C(=O)C1=C(C)N(Cc2ccc(F)cc2)C(=O)C(CC(=O)NC2CCCCC2)C1 (configuration not stated)	none
CCN(CC)C(=O)c1ncn2c1C(=O)N(C)CC2	CHO-K1 Ca antag 27.3
CCC(=O)Nc1cccc2c1C(=O)N(C)C2=O	none
CCCOC(=O)/C(=C\C=C\c1ccco1)NC(=O)c1ccccc1	none
Cc1ccc(O)c(C2=NNC(c3ccc(Cl)cc3)C2)c1 (configuration not stated)	CHRM1 antagonist 45.4, CHRM1 agonist 22.6
CCCN1CCN(CCCNC(=S)Nc2ccc3nc(N4CCN(CC)CC4)cc(C)c3c2)CC1	none
CCOC(=O)N1CCN(C(=O)/C(=C/c2ccc(OC)c(OC)c2)NC(=O)c2ccccc2)CC1	none
O=C(Nc1cccc(S(=O)(=O)N2CCCCC2)c1)c1ccccc1NS(=O)(=O)c1ccc(F)cc1	none
COc1cccc(CNc2ccc3c(c2)CCC3)c1	none
CN1CCN(C(=S)c2ccc(-c3cc(Cl)ccc3Cl)o2)CC1	none
C=CCc1cccc2cc(C(=O)N(C)C)c(=O)oc12	none
COc1ccc(CC(=O)NC(C)c2nnc(SCC(=O)Nc3nc(C)cs3)n2C)cc1 (configuration not stated)	CHO-K1 Ca antag 31
CCc1nc2ccc(C(=O)NCc3ccc(OC)cc3)cn2c1N(C)Cc1ccc(OC)cc1	none
CC(=O)Nc1ccc(CN2CCN(C3CCCCC3)C(CCO)C2)cc1 (configuration not stated)	CHRM1 antagonist 24
O=C(Nc1ccccc1)Nc1ccc2nnsc2c1	CHRM1 antagonist 59, CHO-K1 Ca ag 18, CHO-K1 Ca antag 25
COc1ccccc1C(=O)N1CCN(Cc2cn[nH]c2-c2ccc(F)cc2F)CC1	none
CC(NC(=O)C12CC3CC(CC(C3)C1)C2)C(=O)NN=Cc1ccc([N+](=O)[O-])o1 (configuration not stated)	CHRM1 antagonist 102.0
Cc1cc(C)n(CC(O)COc2ccccc2C(=O)Nc2ccccc2)n1 (configuration not stated)	none
Cc1ccc(NC(=O)c2cc(S(=O)(=O)N(C)C)ccc2N2CCCC2)cc1S(=O)(=O)N(C)C	CHRM1 antagonist 32
Fc1ccc(CNCc2ccc3c(c2)OCO3)cc1	none
CCOC(=O)CSc1nc2ccc(NC(=O)CSc3nnnn3Cc3ccccc3)cc2s1	none
